# Test results reported in article PMC4336329 (PLoS ONE, 2015).
# In all, about 310,000 compounds went through this assay and about 14,000 (4.5%) showed an effect of 50% or more. The effect is printed as a negative number. For the sample, strong results were picked, then their nearest neighbours and some compounds at random.
# Target: human ether-à-go-go-related gene (hERG) potassium channel (human, UniProt Q12809)
# Experiment: primary screen, population patch clamp on CHO cells stably expressing hERG; higher = less effect of the substance
# 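Also: peak tail current of the secondary pulse compared with the same well before compound.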
# Chain of human ether-à-go-go-related gene (hERG) potassium channel (Q12809 whole entry, looked up): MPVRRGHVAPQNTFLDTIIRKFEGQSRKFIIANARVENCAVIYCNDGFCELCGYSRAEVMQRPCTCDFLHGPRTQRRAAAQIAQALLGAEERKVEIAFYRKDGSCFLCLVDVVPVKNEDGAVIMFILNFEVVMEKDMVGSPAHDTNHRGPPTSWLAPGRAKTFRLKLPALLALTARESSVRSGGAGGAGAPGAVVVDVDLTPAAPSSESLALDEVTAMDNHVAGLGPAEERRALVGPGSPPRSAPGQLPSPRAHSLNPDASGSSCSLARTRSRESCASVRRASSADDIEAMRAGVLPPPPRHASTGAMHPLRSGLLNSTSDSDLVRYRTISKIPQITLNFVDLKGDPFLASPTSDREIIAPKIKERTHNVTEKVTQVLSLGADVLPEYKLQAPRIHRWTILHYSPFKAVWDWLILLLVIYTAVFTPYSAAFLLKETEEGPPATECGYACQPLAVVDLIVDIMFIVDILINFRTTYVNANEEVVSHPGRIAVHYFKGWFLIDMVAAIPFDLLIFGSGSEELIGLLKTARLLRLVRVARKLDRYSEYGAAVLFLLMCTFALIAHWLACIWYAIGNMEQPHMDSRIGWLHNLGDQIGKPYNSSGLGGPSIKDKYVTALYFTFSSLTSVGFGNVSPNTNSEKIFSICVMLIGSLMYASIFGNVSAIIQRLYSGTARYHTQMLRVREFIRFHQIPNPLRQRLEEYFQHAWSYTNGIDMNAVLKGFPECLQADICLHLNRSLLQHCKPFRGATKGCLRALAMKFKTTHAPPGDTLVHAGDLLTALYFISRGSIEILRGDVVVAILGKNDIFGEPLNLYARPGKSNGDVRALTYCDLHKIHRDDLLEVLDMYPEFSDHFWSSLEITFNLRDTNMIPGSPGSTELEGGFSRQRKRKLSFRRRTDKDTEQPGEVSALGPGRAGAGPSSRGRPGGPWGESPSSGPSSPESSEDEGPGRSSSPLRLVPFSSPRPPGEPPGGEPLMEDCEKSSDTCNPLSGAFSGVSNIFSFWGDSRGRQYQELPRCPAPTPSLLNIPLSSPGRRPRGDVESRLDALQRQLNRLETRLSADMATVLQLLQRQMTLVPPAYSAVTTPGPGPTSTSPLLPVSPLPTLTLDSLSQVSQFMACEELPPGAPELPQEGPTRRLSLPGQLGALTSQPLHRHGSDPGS
row,Structure (SMILES),"hERG current change (%, negative = inhibition) at 10uM [%]"
1,CS(=O)(=O)c1ccc(N2CCN(S(=O)(=O)c3cccs3)CC2)c([N+](=O)[O-])c1,-67.1
2,Cc1ccc(S(=O)(=O)NCC(=O)N(CC(=O)NCc2ccco2)Cc2ccco2)cc1,-23.5
3,Cc1ccccc1N(CC(=O)NCc1ccco1)C(=O)CNS(=O)(=O)c1ccc(F)cc1,-16
4,C=CCn1c(SCC(=O)N(CC)C2CCS(=O)(=O)C2)nc2ccccc2c1=O (centres unmarked),-79.2
5,COC(=O)c1ccc(C(=O)NC2CC(C)(C)Cc3c2cnn3-c2ccc(F)cc2)nc1 (centres unmarked),-23.4
6,COc1ccc(C(=O)N2CCCC2)cc1,-2.88
7,Cn1nc(-c2ccc(Cl)cc2)c2cc(C(=O)NCCCN3CCCC3)sc21,-59.5
8,COc1ccc(COC(=O)C2CC(=O)N(Cc3ccccc3)C2)cc1 (centres unmarked),-34.1
9,CC(=O)N(C)c1ccc(NC(=S)Nc2cccc3ccccc23)cc1,3.38
10,C=CCn1c(SCC(=O)Nc2ccc3c(c2)CCC3)nnc1-c1cccs1,-76.9
11,O=c1cc(-c2ccccc2)oc2ccc(O)cc12,-9.74
12,CCn1cc(CN2CCC(n3nccc3NC(=O)c3ccccc3C)CC2)cn1,-58.2
13,COc1ccc(-c2nc3n(n2)C(c2cccnc2)C(C(N)=O)=C(C)N3)cc1 (centres unmarked),-17.3
14,O=C(Nn1c(COc2ccccc2)nc2ccccc2c1=O)C(Cl)(Cl)Cl,9.26
15,S=c1[nH]nc(-c2ccc(Cl)cc2)n1/N=C/C=C/c1ccco1,15.3
16,O=C1N=C(N2CCOCC2)S/C1=C\c1ccc(-c2ccccc2Cl)o1,-15.3
17,CCCCc1c(O)c2ccccc2[nH]c1=O,0.685
18,COc1cccc(C(=O)C2CCCN(Cc3cn(C)nc3-c3ccccc3)C2)c1 (centres unmarked),-68.8
19,CCn1cc(CN2CCN(CCc3ccccc3)C(CCO)C2)c(C)n1 (centres unmarked),-31
20,OCC[C@H]1C[C@H](O)[C@@H](O)[C@@]2(CCc3ccccc3CO2)O1,7.83
21,O=C(CNC(=S)N(Cc1ccccc1)Cc1cccnc1)NCCc1ccccc1,-41.3
22,CCOc1cc2[nH]c(=S)n(CCCN(CC)CC)c(=O)c2cc1OCC,-29.6

row,Structure (SMILES),"hERG current change (%, negative = inhibition) at 10uM [%]"
1,CCN(CC)S(=O)(=O)c1cc(C(=O)Nc2cc(C)[nH]n2)ccc1Cl,-10.3
2,c1ccc2c(c1)ncn2-c1ccc(-c2ccnc3ncnn23)cc1,-68
3,Nc1nnc(SCC(=O)NC2CCCCCCC2)s1,16.9
4,CCc1ccc(CN(C)CC(=O)Nc2ccc3c(c2)CCC3)cc1,9.39
5,CCOc1ccccc1-c1noc(CCC(=O)Nc2cccnc2)n1,9.94
6,CCN(CC)S(=O)(=O)c1ccc(F)c(C(=O)NCCCN2CCOCC2)c1,-11.7
7,COc1c2ccccc2c(OC)c2ccccc12,12.9
8,Cc1cc2c(cc1S(=O)(=O)Nc1c(C)cccc1C)n(C)c(=O)c(=O)n2C,-0.831
9,CN1CC(=O)N(CC(=O)Nc2ccc(SC(F)F)cc2)C1=O,-23.5
10,CCCCN(CC)CCCNC(=O)c1cc2c(-c3ccc(OC)c(OC)c3)nn(C)c2s1,-7.25
11,Cc1csc2c(N3CCN(C(=O)Nc4ccccc4)CC3)ncnc12,-25.4
12,O=C(NCC(c1ccco1)N1CCCC1)c1ccccc1Sc1ccc(C(F)(F)F)cc1[N+](=O)[O-] (centres unmarked),-55.4
13,O=C(NCCN1C(=O)S/C(=C\c2cccnc2)C1=O)c1ccc(S(=O)(=O)N2CCCC2)cc1,-11.3
14,CCN(c1ccccc1)S(=O)(=O)c1cccc(C(=O)N(C)CCOc2ccccc2)c1,-3.95
15,CCN(CC(=O)NCc1ccc(Cl)cc1)C(=O)CCC(=O)c1ccc(C)cc1,-66.5
16,CCCCCC(=O)Nc1cccc(C2=NOC3(C2)C[C@@H](C(N)=O)N(C(=O)c2ccc(Cl)cc2)C3)c1 (some centres unmarked),-29.6
17,Cc1ccc(N(CCCCN2C(=O)c3ccccc3C2=O)C(=O)c2ccc(Cl)s2)cc1,2.79
18,O=C(CSc1nncn1-c1ccccc1)Nc1c(F)cccc1F,3.19
19,CCC(=O)N1CC2(c3ccccc3)CN(C(=O)CC)CC(c3ccccc3)(C1)C2=O,5.6
20,O=C(CCN1CCCCC1)N=Nc1c(O)[nH]c2ccccc12,11.3
21,CSc1ccc(Cn2nnc(C(=O)NCc3ccccc3)c2N)cc1,-0.141
22,CC(C)=NNC(=O)c1c(O)c2ccccc2[nH]c1=O,-20

row,Structure (SMILES),"hERG current change (%, negative = inhibition) at 10uM [%]"
1,CCN(CC)CCn1c(=N)n(CCO)c2ccccc21,5.99
2,O=C(O)c1ccc(NC(=O)C2(c3ccccc3)CCOCC2)cc1,-5.57
3,CC(=O)c1cc(CN2CCN(C3CCN(C(C)C)CC3)C(CCO)C2)cs1 (centres unmarked),-3.56
4,CC(C)c1nc2oc3c(N(C)CCO)ncnc3c2c2c1CCC2,-28.1
5,Cc1cccc(NC(=O)N2CCN(Cc3ccc(Cl)cc3)CC2)c1,-50.7
6,Cc1ccccc1Cn1c(CN2CCc3ccccc3C2)nc2c1c(=O)n(C)c(=O)n2C,-15.9
7,CCCc1cc2c(cc1NC(=O)c1ccc(C(C)(C)C)cc1)OCO2,-13.8
8,CN(C)c1ccc(C(CNS(=O)(=O)c2ccc([N+](=O)[O-])cc2)N2CCOCC2)cc1 (centres unmarked),-25.9
9,CN(C)CC1CCCCC1OC(=O)c1ccc(Br)cc1.Cl (centres unmarked),-7.82
10,Cn1c(SCc2cnc(-c3ccccc3)s2)nnc1C1COc2ccccc2O1 (centres unmarked),-1.06
11,COc1ccccc1-n1ccnc1SCC(=O)NC(C)(C)C,13.3
12,Cn1c(=O)c2c(nc(SCC(=O)c3cccs3)n2Cc2ccc(F)cc2)n(C)c1=O,-13.2
13,O=c1[nH]c2ccc(S(=O)(=O)N3CCN(Cc4ccccc4)CC3)cc2[nH]c1=O,-1.75
14,COC(=O)c1cc(S(=O)(=O)NCCc2ccc(C)cc2)c[nH]1,-9.92
15,CC(C)Cc1ccc(CN2CCCC(NC(=O)c3ccnn3C)C2)cc1 (centres unmarked),-68.7
16,Cc1ccc2nsnc2c1S(=O)(=O)Nc1cccc2nsnc12,-0.692
17,Cc1ccnc(SCC(=O)N2CCN(c3cccc(Cl)c3)CC2)n1,-25.2
18,Cc1cc(/C=C(\C#N)C(=O)NC2CCCCCC2)c(C)[nH]1,9.54
19,COc1ccc(CCNC(=O)C2CCN(Cc3nc(-c4cccc(Cl)c4)oc3C)CC2)cc1OC,-85.2
20,CCOc1ccc(/C(O)=C2/C(=O)C(=O)N(CCCN3CCOCC3)C2c2ccc(C)cc2)cc1C (centres unmarked),23.8
21,CCOC(=O)N1CCN(C(=O)CN(c2cccc(OC)c2)S(C)(=O)=O)CC1,-5.17
22,Cc1c(C)c2ccc(OCC(=O)N3C[C@H]4C[C@@H](C3)c3cccc(=O)n3C4)c(C)c2oc1=O,1.39

row,Structure (SMILES),"hERG current change (%, negative = inhibition) at 10uM [%]"
1,CCCN(CCC)CCCNC(=O)C(NS(=O)(=O)c1ccc2c(c1)CCC(=O)N2)c1ccccc1 (centres unmarked),20.5
2,CCN(CC)CCNCC(O)(c1ccc(Cl)cc1)c1ccc(Cl)cc1,-82.4
3,COc1cccc(OCC(=O)N2CCC3(CC2)CC(=O)c2ccccc2O3)c1,-55.8
4,COc1ccc(S(=O)(=O)N2CC(O)CC2C(=O)Nc2cccnc2)cc1 (centres unmarked),11.1
5,Cc1c(S(=O)(=O)N2CCCC(C)C2)c(=O)n(C)c(=O)n1C (centres unmarked),-2.74
6,O=C1N(c2ccc(Cl)cc2)C(c2ccc(Cl)cc2)N2CCCN12 (centres unmarked),-16.7
7,Cc1c(C(O)CN2CCC(C(N)=O)CC2)c2ccccc2n1C (centres unmarked),-3.73
8,CCc1cc2ccc(C)cc2nc1SCC(=O)N1CCN(C(=O)c2ccco2)CC1,-56
9,CCNC(=O)N1CCN(CCCC(c2ccc(F)cc2)c2ccc(F)cc2)CC1.Cl,-82.3
10,Cn1c(=O)c(C(=O)CN2CCCCCC2)c(N)n(Cc2ccccc2)c1=O,-13.5
11,O=C(Nc1ccccc1Cl)C1CCCN(c2ncnc3c2nc2n3CCCCC2)C1 (centres unmarked),-59.4
12,O=C(c1cccnc1)c1ncc(C(F)(F)F)cc1Cl,-3.33
13,Cc1cc(/C=N/NC(N)=O)c(C)n1-c1ccc(F)cc1,-2.06
14,CCn1cc(C(=O)N2CCN(c3ccc(OC)cc3)CC2)c2cc(OC)c(OC)cc2c1=O,-33.8
15,O=C(COc1ccccc1)N1CCN(C(=O)Cc2ccccc2)CC1,-1.51
16,Cc1c(OCC(=O)NCCCN2CCOCC2)ccc2c1oc(=O)c1ccccc12,-46.6
17,CCCc1nc(SCc2ccccn2)c2c(=O)n(C)c(=O)n(C)c2n1,-59.1
18,N#Cc1ccccc1NC(=S)Nc1ccc(F)cc1,16.2
19,Cc1ccnc(NC(=O)C2CCN(S(=O)(=O)c3ccc4c(c3)CC(C)N4C(=O)C3CCC3)CC2)c1 (centres unmarked),-0.431
20,COc1ccc(N(C(=O)CNC(=O)c2ccco2)C(C(=O)NC2CCCCC2)c2ccco2)cc1 (centres unmarked),8.58
